Source: PubChem BioAssay (National Center for Advancing Translational Sciences (NCATS))
This is a sample that favours compounds with a hit; in the whole collection about 21% have one here.
NS1 inh = inhibitors of influenza NS1 protein function; Potency, µM (top dose mostly 46.1 µM), without a hit: top-dose activity, positive = more growth; 270,000 tested, 0.4% active; AID 2326; calls by dose curve; also: potency is read from the fitted curve at half-maximal effect; actives are rising curves; nearly all actives have a fitted effect of over 50% in size
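Compounds were scored for reversing the slow growth caused by influenza A NS1 in S. cerevisiae, measured by optical density at 600 nm. Assay medium contained 2% galactose at pH 6.0; NS1-free yeast of the same strain were the positive control.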
Giardia FBPA inh = inhibitors of Giardia lamblia fructose-1,6-bisphosphate aldolase; Potency, µM (series often up to 59.6 µM), for inactives: top-dose activity, negative = inhibition, hits mostly inhibitors; purified Giardia FBPA; 290,000 tested, 0.71% active; AID 2451; A8B2U2; also: potency is read from the fitted curve at half-maximal effect; % is scaled to controls: 0 for no effect and ±100 for the full control effect; nearly all actives have a fitted effect of over 55% in size
Target sequence (A8B2U2 whole entry, looked up): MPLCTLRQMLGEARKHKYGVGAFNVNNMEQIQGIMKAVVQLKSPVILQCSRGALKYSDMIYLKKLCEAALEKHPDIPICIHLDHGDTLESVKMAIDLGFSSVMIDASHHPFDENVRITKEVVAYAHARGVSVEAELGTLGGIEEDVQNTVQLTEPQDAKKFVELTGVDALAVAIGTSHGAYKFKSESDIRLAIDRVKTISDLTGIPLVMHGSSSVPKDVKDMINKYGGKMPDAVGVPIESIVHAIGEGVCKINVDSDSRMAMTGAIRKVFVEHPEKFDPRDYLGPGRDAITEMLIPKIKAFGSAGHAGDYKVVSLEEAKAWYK
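40 nM FBPA preincubated 10 min at RT with compound (up to 57.5 uM final), then substrate plus GAPDH/TPI/NAD/arsenate coupling and diaphorase/resazurin added. Fluorescence read after 20 min at RT, 525/598 nm.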
Pf growth 48h = P. falciparum growth inhibition at 48 hours (one generation). P. falciparum luciferase growth in erythrocytes, 48 h. 310,000 tested, 5.9% active. AID 504832. Potency, µM (series often up to 28.7 µM), for the others: top-dose activity change, negative = inhibition, actives largely listed as inhibitors; also: potency is read from the fitted curve at half-maximal effect; % is scaled to controls: 0 for no effect and ±100 for the full control effect
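Compounds are pin-transferred into medium, infected erythrocytes (2% hematocrit, 0.1% parasitemia final) are added, and plates sit one parasite generation at 37 C in 5% CO2. Detection reagent is then added and luminescence measured.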
Shiga inhibitor = inhibitors of Shiga toxin in Vero cells. AID 2315. inhibition, % at 38.7 µM. 290,000 tested, 9.2% active. Vero cells, Shiga toxin protein synthesis inhibition reporter; in the data active = inhibition mostly above about 28%, no sharp cut-off; inactive = mostly below about 43%; also: 0% is about no effect
Cycloheximide cs = counter-screen hit for Shiga toxin inhibitors, cycloheximide; max response, %; cell reporter, cycloheximide protein synthesis inhibition counterscreen; 300,000 tested, 12% active; in the data active = max response mostly above about 13%, no sharp cut-off; inactive = mostly below about 14%; also: read at 38.3 µM for the half of the compounds with a filed dose; 0% is about no effect
Pf growth 96h = inhibits malaria parasite growth, 96 h; AID 504834; P. falciparum luciferase reporter growth, 96 h; 320,000 tested, 6.9% active; Potency, µM (highest dose often 28.7 µM), inactives show at the top dose activity change, negative = inhibition, usual class: inhibitors; also: potency is read from the fitted curve at half-maximal effect; % is scaled to controls: 0 for no effect and ±100 for the full control effect
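Plates of compound plus infected erythrocytes (2% hematocrit, 0.05% parasitemia final) incubate 96 hours, 37 C, 5% CO2. Detection reagent added; reduced luminescence from the parasites' luciferase reporter flags inhibition.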
Numbers without * were called inactive; ? = inconclusive; . = no result given; + = active, no number; [ ] = dose if it differs, or a comment. Unless noted, calls follow the shape of the dose curve; as a rule, active = well fitted curve in the direction sought with a large enough effect; inconclusive = small, poorly fitted or top-dose-only effect, or another doubt; inactive = no such curve, though single readings can be large; an effect the other way counts as inactive or inconclusive.

SMILES | NS1 inh | Giardia FBPA inh | Pf growth 48h | Shiga inhibitor | Cycloheximide cs | Pf growth 96h
Cc1ccsc1C(=O)NNC(=O)C1CC=CCC1C(=O)O (stereo not given) | 21.1% | 0.5% | 20.1% | + | 45.0* | -1.9%
COc1ccc(CN2CCCC(CO)(Cc3ccc(F)cc3)C2)c(OC)c1OC (stereo not given) | -0.5% | -0.7% | -16.7% | -4.0 | 1.4 | 11.7µM*
Cc1nc2ccc(S(=O)(=O)NCC(=O)Nc3ccc(F)cc3)cc2s1 | -1.3% | . | -1.3% | 3.3 | -7.5 | ?
Cc1ccc(Cl)cc1Nc1nc(-c2sc(NC(=O)c3ccco3)nc2C)cs1 | 27.8% | 1.8% | ? | -17.9 | -3.3 | 9.28µM*
CCN(CCn1cccn1)C(=O)CCc1nnc(C2CCCCC2)o1 | 1.0% | -1.2% | -19.5% | 37.5* | 12.4* | -9.2%
CC(Sc1nnc(-c2cccnc2)n1-c1ccccc1)C(=O)NCc1ccc2c(c1)OCO2 (stereo not given) | -5.4% | 2.1% | 51.6% | 76.4* | 39.6* | .
O=C(O)c1ccc(S(=O)(=O)NCc2ccc3c(c2)OCO3)cc1 | 3.7% | 7.4% | 6.4% | -1.6 | -4.5 | 29.1%
Cc1cc(C)n2nc(-c3cccc(Br)c3)cc2n1 | -21.1% | -3.1% | 147.4% | . | 31.8* | ?
Cc1ccc(-c2c[n+]3c(n2-c2ccccc2)SCC3)cc1 | -0.3% | 2.6% | ? | 6.2 | -2.3 | ?
Cn1c2c(c(=O)n(C)c1=O)[C@@]1(C(=O)Nc3ccccc31)C(C#N)=C(N)O2 | -27.4% | ? | ? | -13.8 | 1.8 | 13.1µM*
Cc1ccc(-c2csc3nc(SCC(N)=O)n(Cc4ccccc4)c(=O)c23)cc1 | 24.7% | 0.0% | 13.1µM* | -15.5 | -1.7 | 10.1%
CN(C)c1ccc(CN(C(=O)c2ccccc2Br)C2CCS(=O)(=O)C2)cc1 (stereo not given) | -9.2% | . | -12.8% | 34.8* | 10.4* | 13.1µM*
COc1ccc(NC(=O)N2CCC3(CC2)CCN(C(=O)c2cc(C(F)(F)F)cc(C(F)(F)F)c2)CC3)cc1 | . | -5.2% | . | . | . | .
CC1CCCN(C(=O)COC(=O)CNC(=O)c2sc3ccccc3c2Cl)C1 (stereo not given) | . | . | 22.0% | . | . | ?
CC(=O)N1CCc2cc(S(=O)(=O)NC(CC(C)C)C(=O)N3CCCC3)ccc21 (stereo not given) | 3.6% | 0.8% | 10.9% | -6.1 | 1.1 | 11.7µM*
NC(N)=Nc1nc(-c2ccccc2)c2ccccc2n1 | -0.7% | -2.5% | 11.7µM* | -4.5 | -1.1 | -18.2%
CCN(CC(=O)Nc1c(F)cccc1F)C(=O)c1n[nH]c2ccccc12 | 14.0% | . | 1.1% | -11.6 | 5.5 | ?
CN(CC(=O)Nc1ccc(Cl)c(C(F)(F)F)c1)C(=O)c1cc(-c2ccncc2)nc2ccccc12 | . | . | 13.1µM* | . | . | ?
O=C(O)[C@@H]1CS[C@@]2(CCCN(Cc3ccccc3)C2)N1 | -5.4% | . | . | . | . | .
CN(C)c1ccc(/C=N/NC(=O)c2ccccc2)cc1 | -8.5% | -6.2% | 59.8% | 53.4* | 33.3* | 36.5%
CCCCOC(=O)Nc1ccc(S(=O)(=O)Nc2onc(C)c2C)cc1 | -36.5% | 4.7% | -2.2% | 10.8 | -3.4 | -10.8%
CC(C)(C)NC(=O)c1cc(C(C)(C)C)c(O)c(C(C)(C)C)c1 | 7.9% | 1.3% | ? | 3.0 | -4.7 | 9.28µM*
O=C1Nc2ccc(Br)cc2C1(O)c1ccccc1 (stereo not given) | -1.0% | 4.0% | 6.57µM* | -10.9 | -0.8 | ?
O=C(COC(=O)c1cc[n+]([O-])cc1)Nc1ccc([N+](=O)[O-])cc1C(F)(F)F | . | . | 1.9% | . | . | 62.3%
COc1ccc(-c2noc(-c3ccccc3C(=O)Nc3cccnc3)n2)cc1OC | -32.9% | -15.4% | 10.4µM* | -0.1 | 6.9 | .
SMILES | NS1 inh | Giardia FBPA inh | Pf growth 48h | Shiga inhibitor | Cycloheximide cs | Pf growth 96h
COc1cc(C(=O)NNC(=O)c2ccc(NC(=O)C(C)(C)C)cc2)cc(OC)c1OC | -4.5% | 4.0% | 21.6% | 1.0 | 0.7 | 9.0%
Cc1cc(NC(=O)C(C)SCC(=O)OCC(=O)Nc2c(C)cccc2C(C)C)no1 (stereo not given) | . | . | -6.3% | . | . | ?
Cc1ccc2c(c1)c(CC(NC(=O)c1ccccc1Oc1ccccc1)C(=O)O)cn2C(=O)OCc1ccccc1 (stereo not given) | . | 17.5% | . | -6.1 | -2.7 | .
c1cc(Nc2ncnc3sc4c(c23)CCC4)ccn1 | 4.6% | 5.7% | 1.65µM* | -3.1 | -2.0 | 13.5%
Cc1ccccc1N=Nc1c(C)[nH]n(C(N)=S)c1=O | -15.5% | 15.1% | ? | 66.6* | 19.7* | ?
COc1cc(CN2CCC(CO)(CCOc3ccccc3)CC2)cc(OC)c1OC | -0.6% | 2.7% | 5.86µM* | 13.5 | -0.8 | 8.9%
C[C@]12C(=O)N(c3ccc(Br)cc3)C(=O)N1[C@@H]1c3ccccc3OC[C@@H]1[C@H]2c1ccccc1 | ? | -10.2% | ? | -4.0 | -1.4 | ?
CCC(=O)Nc1ccc(NC(=S)NC(=O)Cc2ccccc2)cc1 | -2.5% | -0.8% | -11.8% | -2.0 | -2.6 | -10.4%
COc1ccccc1CN(Cc1ccco1)S(=O)(=O)c1ccc(-n2cnnn2)c(OC)c1 | -32.5% | -3.2% | 13.1µM* | -3.5 | -1.5 | ?
COc1ccccc1N1CCN(S(=O)(=O)CCNC(=O)C2CCCC2)CC1 | . | . | -23.4% | . | . | 1.0%
Nc1nc(NC(=O)c2ccccc2)nn1-c1ccccc1 | -4.0% | -0.4% | 90.1% | 35.7* | 12.7* | 128.6%
Cc1ccc2nc(NC(=O)COC(=O)CSc3nc(C)cc(C)n3)sc2c1 | 12.1% | 1.4% | 114.4% | 78.0* | 40.5* | 51.8%
Cc1nc(Cl)cc(N/N=C/c2ccc(O)cc2)n1 | -14.5% | -15.2% | 11.3% | 49.2* | 18.9* | -20.2%
COc1ccc(CNC(=O)c2ccc3ccccc3n2)cc1 | -22.9% | 7.4% | ? | 63.5 | 25.8* | ?
O=C(NCc1ccccc1)c1ccc2ccccc2n1 | -14.2% | 2.0% | 8.3% | 17.0 | -2.3 | 39.0%
Cc1ccc(Cl)cc1NC(=O)CON=C(N)c1ccccc1 | . | . | 3.7% | . | . | 4.0%
COc1cccc(-c2noc(-c3cccnc3)n2)c1 | -18.6% | 3.6% | 250.4% | 68.4* | 33.6* | ?
Nn1c(COc2cccc(Cl)c2)nc2ccccc2c1=O | 3.8% | 0.2% | 0.9% | 74.7* | 38.2* | ?
CCOC(=O)C1=C(CSc2nc3ccccc3s2)NC(=O)NC1c1cccc([N+](=O)[O-])c1 (stereo not given) | 17.5% | -1.2% | 5.86µM* | 18.6 | 7.1 | ?
Nc1nc2ccc(OC(F)(F)F)cc2s1 | -41.7% | -1.6% | 47.0% | 66.7* | 58.9* | ?
Cc1ccc(S(=O)(=O)NCCC(=O)NCc2ccco2)cc1 | 0.7% | 4.0% | 0.7% | -2.3 | -3.7 | 11.3%
Cc1ccc(S(=O)(=O)N(C)C)cc1NC(=O)COC(=O)Cc1ccccc1F | . | . | ? | . | . | 0.8%
CCOCCCNC(=O)c1ccc2c(c1)ncn2-c1ccccc1OC | 0.6% | 2.4% | ? | -2.6 | -1.4 | 10.0%
